High-throughput results as filed in PubChem BioAssay.
ALOX12 inh = blocks human arachidonate 12S-lipoxygenase; purified 12hLO, xylenol orange hydroperoxide absorbance; Potency, µM (top dose mostly 108 µM), without a hit: top-dose activity change, negative = inhibition, hits mostly inhibitors; hit rate 1.1% among 580,000; AID 1671190; note: % is set by controls: 0 for no effect and ±100 for the full control effect
Target sequence (P18054 whole entry, looked up): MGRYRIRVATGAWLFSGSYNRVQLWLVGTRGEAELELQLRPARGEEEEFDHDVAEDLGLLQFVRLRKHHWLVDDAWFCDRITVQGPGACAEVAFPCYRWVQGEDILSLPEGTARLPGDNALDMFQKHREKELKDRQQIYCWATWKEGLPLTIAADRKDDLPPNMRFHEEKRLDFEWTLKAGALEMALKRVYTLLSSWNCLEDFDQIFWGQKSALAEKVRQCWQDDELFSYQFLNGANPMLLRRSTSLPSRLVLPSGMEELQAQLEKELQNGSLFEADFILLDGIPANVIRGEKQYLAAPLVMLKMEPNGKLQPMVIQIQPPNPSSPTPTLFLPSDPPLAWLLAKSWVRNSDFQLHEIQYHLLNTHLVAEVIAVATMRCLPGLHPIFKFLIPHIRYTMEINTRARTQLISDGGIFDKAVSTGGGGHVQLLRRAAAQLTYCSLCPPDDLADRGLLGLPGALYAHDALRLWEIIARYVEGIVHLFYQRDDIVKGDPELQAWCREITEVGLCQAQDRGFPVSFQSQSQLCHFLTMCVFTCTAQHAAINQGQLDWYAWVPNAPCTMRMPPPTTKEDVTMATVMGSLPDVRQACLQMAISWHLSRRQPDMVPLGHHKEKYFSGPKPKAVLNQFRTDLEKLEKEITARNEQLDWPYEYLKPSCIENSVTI
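Purified human 12hLO at 150 nM in 25 mM Hepes, 0.01% Triton X-100, pH 7.0, preincubated 15 min at room temperature with compound. Reaction started with 40 uM arachidonic acid, 30 min at room temperature. Hydroperoxide measured by Fe-xylenol orange, 573/405 nm absorbance ratio.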
Mito fusion act = inhibitors of mitochondrial division or activators of mitochondrial fusion; hit rate 0.23% among 320,000; S. cerevisiae fusion-defective mutant growth rescue, CellTiterGlo 48 h; Potency, µM (highest dose often 46.1 µM), for the others: at the highest dose growth rescue (activation), actives largely listed as activators; note: % of control where 0% means no effect; nearly all actives have a fitted effect of over 45% in size
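Growth-rescue viability read-out: after 48 h at the non-permissive 37C in glycerol/ethanol YPEG, yeast mitochondrial fusion mutants are measured by CellTiterGlo luminescence; compounds (23 nl pinned per well) restoring growth score as division inhibitors or fusion activators.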
gsp agonist = gsp mutant agonism; Potency, µM (series often up to 76.9 µM), inactives show at the highest dose activation (cAMP increase), most hits filed as activators; hit rate 0.13% among 340,000; gsp mutant cells, cAMP HTRF, 30 min; active = well fitted activation curve with a large enough effect; inconclusive = small, poorly fitted or top-dose-only effect, or another doubt; inactive = no such curve, though single readings can be large or run the other way; cell line not stated here;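 note: phosphodiesterase inhibitor Ro 20-1724 added with compounds to block cAMP breakdown; nearly all actives have a fitted effect of over 60% in size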
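Cells stably selected in G418 were plated at 2000/well, grown 16-24 hr, then given compounds in DMSO with the PDE inhibitor […] (300 uM solution added) for 30 min at 37C; cAMP was read by HTRF.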
gsp antagonist = antagonizes gsp, the McCune-Albright syndrome mutation; Potency, µM (series often up to 76.9 µM), inactives show at the highest dose activity change, negative = inhibition, usual class: inhibitors; hit rate 0.4% among 340,000; gsp-mutant cells, cAMP HTRF, 30 min; calls by dose curve; cell line not stated here;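 note: intracellular cAMP measured with PDE inhibitor Ro 20-1724 present during compound exposure; % is set by controls: 0 for no effect and ±100 for the full control effect; nearly all actives have a fitted effect of over 65% in size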
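Cells in G418 medium, seeded 16-24 h, 37C; buffer exchange to DPBS + 1 mM CaCl2, 0.5 mM MgCl2, 0.05% BSA; cpds in DMSO + […] (300 uM stock), 30 min 37C; HTRF cAMP detection.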
FUS yeast rescue = FUS proteinopathy suppression in yeast. AID 1347120. S. cerevisiae FUS-expressing, growth rescue, OD600, 24 h. Potency, µM (doses to about 76.6 µM), hits mostly activators. hit rate 0.24% among 390,000;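 note: plate controls were DMSO vehicle for no effect and reference control for full effect; nearly all actives have a fitted effect of over 55% in size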
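Galactose (2%) drives FUS expression in yeast precultured in raffinose; seeding density OD 0.005. Test compounds incubated 24hr at 30C and 99% humidity before absorbance at 600 nm was measured.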
An asterisk follows results filed as active; i = inactive; ? = inconclusive; nt = no result shown; [ ] = remark or other dose. An excerpt weighted towards active compounds, which were near 1.6% of everything screened. Unless noted, calls come from the whole dose curve; as a rule, active = well fitted curve in the direction sought with a large enough effect; inconclusive = small, poorly fitted or top-dose-only effect, or another doubt; inactive = no such curve, though single readings can be large; an effect the other way counts as inactive or inconclusive. Potency is the fitted concentration of half-maximal effect.

SMILES | ALOX12 inh | Mito fusion act | gsp agonist | gsp antagonist | FUS yeast rescue
Cc1ccc2nc(/N=C(\N)NC(=O)c3ccccc3)nc(C)c2c1 | 0% | nt | nt | nt | nt
COc1cc(/C=C(/C#N)c2ccc(Cl)cc2)cc(OC)c1OC | -5% | nt | nt | nt | nt
CCOc1ccc(C=NNc2ccc(S(=O)(=O)Nc3ccccc3C(=O)O)cc2[N+](=O)[O-])cc1OC | nt | nt | 3%[15.4 µM] | -21% | i
O=C(Cn1cnc2c(oc3ccccc32)c1=O)NCC1CCCO1 (configuration not stated) | 0% | -1% | 7.1µM* | 29% | i
COc1ccc(/C=C2\SC(=S)N(CCCC(=O)Nc3ccccc3C(=O)O)C2=O)cc1OC | nt | 0% | ? | 35µM* | i
O=C(c1ccc(N2CCN(C(=O)c3ccccc3Br)CC2)cc1)c1cccc(F)c1 | 235% | 1% | ? | ? | i
CCCc1nc2ccccc2n1CC(O)c1ccccc1 (configuration not stated) | 21% | nt | nt | nt | nt
COc1ccccc1CNC(=O)C(=O)NCC(c1cccs1)S(=O)(=O)c1ccc(F)cc1 (configuration not stated) | -21% | nt | nt | nt | 28µM*
O=C(C1CCCC1)N1CCC2(CC1)NC(=O)N(c1ccccc1)N2 | 2.8µM* | nt | nt | nt | nt
CC(NC(=O)CN(C)Cc1cccc(Cl)c1)c1ccccc1 (configuration not stated) | ? | 6% | 2%[15.4 µM] | 11µM* | i
O=C(C1=C(O)C(=O)N(CCN2CCOCC2)C1c1cccs1)c1cc2ccccc2o1 (configuration not stated) | 7.1µM* | nt | ? | 8% | i
CCCCOC(=O)N1CCC(N2CCCC(C(=O)N3CCOCC3)C2)CC1 (configuration not stated) | 75% | nt | nt | nt | nt
CN(c1cccc(NC(=O)c2ccc(N(C)S(=O)(=O)c3ccccc3)cc2)c1)S(C)(=O)=O | -1% | 4% | -28% | 25µM* | i
CC(Sc1nnc(-c2ccccc2F)n1C1CC1)c1ccc(F)cc1 (configuration not stated) | -2% | nt | nt | nt | nt
CCOc1ccccc1C(C(=O)O)N1CCN(Cc2csc(C)n2)CC1 (configuration not stated) | 61% | nt | nt | nt | nt
O=C(CCC1CCCC1)N1CCC(c2noc(COc3ccc(F)cc3)n2)C1 (configuration not stated) | 9% | nt | nt | nt | nt
Cc1ccc([C@H]2C[C@H](O)[C@@H](n3cc(-c4ccc(F)cc4)nn3)CN2Cc2cccs2)cc1 | ? | nt | ? | nt | i
Cc1nn(C)c(C)c1S(=O)(=O)N1CCCC(C(=O)N2CCN(c3ccc(Cl)cc3)CC2)C1 (configuration not stated) | 0% | 4% | -1% | ? | i
CCC(C)NC(=O)NC1CCN(c2nc3ccccc3n(CC)c2=O)CC1 (configuration not stated) | -4% | nt | nt | nt | nt
CC(=O)Nc1cccc(/C(C)=N/Nc2ccc(S(=O)(=O)Nc3ccccc3C(=O)O)cc2[N+](=O)[O-])c1 | ? | nt | -66% | -13% | nt
Cc1sc2nc[nH]c(=S)c2c1-c1ccccc1 | 32µM* | 0% | 9%[15.4 µM] | -14% | i
O=C(/C=C/c1ccc(O)c(O)c1)c1ccc(S(=O)(=O)N2CCCCCC2)cc1 | 22µM* | 8% | -2% | 16% | ?
Cc1ccc(S(=O)(=O)c2nc(Nc3ccccc3)sc2Cl)cc1 | -14% | -3% | 4% | ? | i
Oc1ccc(-n2nnnc2SCc2ncc(-c3ccc(Cl)cc3)o2)cc1 | 32µM* | nt | nt | nt | nt
COc1cc(NS(=O)(=O)c2ccc(NC(=O)c3ccc(C(C)=O)cc3)cc2)nc(OC)n1 | -24% | nt | nt | nt | i
SMILES | ALOX12 inh | Mito fusion act | gsp agonist | gsp antagonist | FUS yeast rescue
O=C(CN1C(=O)c2ccccc2S1(=O)=O)NCCSCc1c(F)cccc1Cl | 8.9µM* | -4% | -17%[15.4 µM] | -10% | i
FC(F)(F)c1nc(=S)c2ccccc2[nH]1 | 28µM* | 0% | 2.2µM* | 25% | i
COc1ccc(CN2CCN(Cc3c[nH]c4ccccc34)CC2)cc1 | 0.71µM* | -12% | 14% | 8% | i
COC(=O)[C@@]12C[C@@H](CC(=O)NCc3ccc(OC)c(OC)c3)C(=O)N(Cc3ccc4c(c3)OCO4)C1=CCC(C)(C)C2 | -10% | nt | nt | nt | 13µM*
Cn1c(=O)c2c(ncn2CC(=O)NC2CC2)n(C)c1=O | -5% | nt | nt | nt | nt
CCN(CC)S(=O)(=O)c1ccc(OC)c(NC(=O)COc2ccc3c(C)cc(=O)oc3c2)c1 | 6% | -14% | 8.9µM* | -49% | nt
Cc1ccc(C)c(C(=O)N2CCC3(CC2)NC(=O)N(c2cccc(F)c2)N3)c1 | 2.2µM* | nt | nt | nt | nt
CC1(C)CC(CCN2CCCCC2)(c2cccc(C(F)(F)F)c2)CCO1 (configuration not stated) | 1.8µM* | nt | nt | nt | nt
COc1ccccc1CNC(=O)c1ccccc1 | -6% | nt | nt | nt | nt
O=C(Nc1cccc(Br)c1)c1ccc2nc(N3C(=O)CCC3=O)sc2c1 | -13% | 0% | -24% | 35µM* | i
O=C(CSc1nnc(SCc2ccccc2)s1)N/N=C/C=C\c1ccco1 | 18µM* | 4% | 9% | -3% | i
O=C(Nc1ccccc1C(F)(F)F)c1cccc(Cl)c1Cl | -33% | nt | nt | nt | nt
CCc1ccc(C(=O)Nc2ccc(O)c(-c3nc4ccccc4o3)c2)cc1 | 9% | nt | nt | nt | nt
COc1ccc(-c2cc(C(=O)NC3CCNCC3)c3c(C)nn(-c4ccccc4)c3n2)cc1 | 25µM* | nt | nt | nt | nt
Cc1oc(-c2ccccc2)nc1CC(=O)NCc1ccco1 | 50% | nt | nt | nt | nt
Cc1ccc(NC(=O)N2CCC(CCNC(=O)CCc3ccccc3)CC2)cc1F | 2% | nt | nt | nt | nt
COc1ccc(NS(=O)(=O)c2ccc(Cl)c(NC(=O)c3ccccc3F)c2)cc1 | -4% | nt | -16% | ? | nt
Cc1ccc(N=C2NN=C(c3cc(C)n(CC4CCCO4)c3C)CS2)cc1C (configuration not stated) | 35µM* | nt | nt | nt | nt
COc1ccc(Cl)cc1-c1n[nH]c(=S)n1C1CCCCC1 | 40µM* | 5% | 1% | -3% | i
CN(C)S(=O)(=O)N1CCC(Oc2cccc(C(=O)NCCC3=CCCCC3)c2)CC1 | 6% | 8% | -38% | 35µM* | nt
COc1ccc(S(=O)(=O)N2CCN(Cc3cc(OC)c(OC)c(OC)c3)CC2)cc1 | 0.71µM* | 3% | 4%[15.4 µM] | 2% | i
COc1ccc(C(NC(=O)/C=C\c2ccco2)c2ccc(OC)c(OC)c2)cc1 (configuration not stated) | 32µM* | -7% | ? | -6% | i
CCCc1nc2sc3ccccc3c(=O)c2c(=O)n1Cc1ccccc1 | 24% | nt | -53%[15.4 µM] | 2% | i
CCOc1cc(C2C3=C(CCCC3=O)OC3=C2C(=O)CCC3)cc(Br)c1OCC(=O)O | 7% | nt | nt | nt | nt
